Source: PubChem BioAssay AID595 (National Center for Advancing Translational Sciences (NCATS), 2007)
The whole screen tested about 71,000 compounds, of which about 310 (0.44%) were called active. Where a call stands in place of a potency, no number is given. Roughly 5% stayed inconclusive and do not appear here. This is one part of a sample in which actives are shown more often than they occur. Values without a mark were called inactive. The call rests on the fitted dose curve; in most records, active means well fitted curve in either direction with a large enough effect; inconclusive means small, poorly fitted or top-dose-only effect, or another doubt; inactive means flat fitted curve, though single readings scatter.

Test system: Hsp90 C-terminal peptide / TPR2A (Hop) interaction, human
Assay: qHTS Assay for Disrupters of an Hsp90 Co-Chaperone Interaction
Settings: AlphaScreen TPR2A-His6 binding biotin-Hsp90 C-terminal peptide; series mostly up to 57 µM
Potency means the concentration at half of the fitted maximal effect.

| Structure (SMILES) | activity change, negative = inhibition | Potency |
| --- | --- | --- |
| COc1ccccc1CCn1c(=O)c(-c2cn(C)c3ccccc23)nc2cncnc21 |  | 0.631 µM [activator] (active) |
| CC(=O)/C(C)=N\O | inactive |  |
| COc1cccc(Cn2c(=O)c(-c3ccccc3)nc3cnc(OC)nc32)c1 | inactive |  |
| COc1cc(C2C(C#N)=C(N)Oc3n[nH]c(-c4ccccn4)c32)cc(OC)c1OC (stereo not drawn) |  | 25.1 µM (active) |
| C=CCn1c(COc2ccccc2F)nnc1SCC(=O)N1CC(=O)Nc2ccccc21 | inactive |  |
| COc1ccccc1CNc1nc(-c2c(C)noc2C)nc2ccccc12 | inactive |  |
| CCCCCCCCCCCC(=O)O | inactive |  |
| CCCC[C@@H]1C[C@H]1C(NC(=O)c1ccc(-c2ccccc2)cc1)c1ccc(-c2ccccc2)cc1 (stereo partly drawn) | inactive |  |
| COc1cc([C@H]2c3cc4c(cc3[C@@H](O[C@@H]3O[C@H]5CO[C@@H](C)O[C@]5(O)C[C@H]3O)[C@@H]3COC(=O)[C@H]23)OCO4)cc(OC)c1O | inactive |  |
| CCCn1nnc2sc3c(c2c1=O)CCC(C)C3 (stereo not drawn) | inactive |  |
| CCC[C@H]1C(=O)N2C(N(C)C)=Nc3ccc(C)cc3N2C1=O | inactive |  |
| N=C(CC(=O)Nc1ccccn1)c1ccccc1 | -0.76% [at 11 µM] |  |
| N#C/C(=C\c1ccc(O)c(O)c1)C(=O)NCc1ccccc1 | inactive |  |
| CCCc1cc(=O)[nH]c(SCC(=O)OCc2ccccc2)n1 | inactive |  |
| O=C(CC(NS(=O)(=O)c1ccc(Cl)cc1)c1ccco1)NC1CCCC1 (stereo not drawn) | inactive |  |
| COC(=O)C(CC(=O)Nc1cc(C)ccc1C)Nc1ccccc1OC (stereo not drawn) | inactive |  |
| CCOC(=O)c1c(NC(=O)CSc2nnc(Cc3csc(N)n3)n2C)sc(C)c1C |  | 25.1 µM (active) |
| CC(C)(O/N=C(\C(=O)N[C@@H]1C(=O)N2C(C(=O)[O-])=C(C[n+]3ccccc3)CS[C@@H]12)c1csc(N)n1)C(=O)O | inactive |  |
| CN1CCN(c2ncc3nc(-c4ccc(Cl)cc4)c(=O)n(-c4ccccc4)c3n2)CC1 | inactive |  |
| COC(=O)[C@H]1[C@H]2C[C@H]3c4[nH]c5ccccc5c4CCN3C[C@@H]2CC[C@@H]1O | inactive |  |
| CCN(CC)S(=O)(=O)N1CCC(C(=O)NC(C)CCc2ccccc2)CC1 (stereo not drawn) | inactive |  |
| Cc1n[nH]c(C)c1S(=O)(=O)N1CCCC(C(=O)NCC2COc3ccccc3O2)C1 (stereo not drawn) | inactive |  |
| CCOc1c(OC)cc(C2C(C#N)=C(N)Oc3n[nH]c(-c4ccncc4)c32)cc1OC (stereo not drawn) | inactive |  |
| COc1ccc(CC(=O)Nc2ccc3c(c2)CCC3)cc1S(=O)(=O)N1CCOCC1 | inactive |  |
| Cc1cc(=O)[nH]c(SCC(=O)N2c3ccccc3CC2C)n1 (stereo not drawn) | inactive |  |
| C=CC(=C)CCC=C(C)C | inactive |  |
| CS(=O)(=O)N1CCC2(CC1)CN(Cc1cc(C(F)(F)F)cc(C(F)(F)F)c1)C2 | inactive |  |
| O=C(Nc1cccc(F)c1)N1CCC2(CC1)CCN(S(=O)(=O)c1ccccc1)CC2 | inactive |  |
